# Bioassay records (PubChem)
# TDP1 cell noCPT = qHTS for Inhibitors of human tyrosyl-DNA phosphodiesterase 1 (TDP1): qHTS in cells in absence of CPT | Potency, µM (highest dose often 46.2 µM), actives largely listed as inhibitors | DT40 Tdp1-/- hTDP1 cells, no CPT, ATP luminescence, 48 h | 15% of 420,000 active; note: nearly all actives have a fitted effect of over 55% in size
#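 Stably hTDP1-transfected Tdp1-null chicken DT40 cells were treated with library compounds minus camptothecin and grown for at least 48 hr at 37 °C, after which cellular ATP was quantified by luminescence.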
# KAT2A inh = GCN5L2 (KAT2A) acetyltransferase inhibition; Q92830; GCN5L2 HAT assay, ThioGlo1 CoA-SH fluorescence; Potency, µM (highest dose often 58.9 µM), most hits filed as inhibitors; 0.21% of 390,000 active; AID 504327
# Target sequence (Q92830 whole entry, looked up): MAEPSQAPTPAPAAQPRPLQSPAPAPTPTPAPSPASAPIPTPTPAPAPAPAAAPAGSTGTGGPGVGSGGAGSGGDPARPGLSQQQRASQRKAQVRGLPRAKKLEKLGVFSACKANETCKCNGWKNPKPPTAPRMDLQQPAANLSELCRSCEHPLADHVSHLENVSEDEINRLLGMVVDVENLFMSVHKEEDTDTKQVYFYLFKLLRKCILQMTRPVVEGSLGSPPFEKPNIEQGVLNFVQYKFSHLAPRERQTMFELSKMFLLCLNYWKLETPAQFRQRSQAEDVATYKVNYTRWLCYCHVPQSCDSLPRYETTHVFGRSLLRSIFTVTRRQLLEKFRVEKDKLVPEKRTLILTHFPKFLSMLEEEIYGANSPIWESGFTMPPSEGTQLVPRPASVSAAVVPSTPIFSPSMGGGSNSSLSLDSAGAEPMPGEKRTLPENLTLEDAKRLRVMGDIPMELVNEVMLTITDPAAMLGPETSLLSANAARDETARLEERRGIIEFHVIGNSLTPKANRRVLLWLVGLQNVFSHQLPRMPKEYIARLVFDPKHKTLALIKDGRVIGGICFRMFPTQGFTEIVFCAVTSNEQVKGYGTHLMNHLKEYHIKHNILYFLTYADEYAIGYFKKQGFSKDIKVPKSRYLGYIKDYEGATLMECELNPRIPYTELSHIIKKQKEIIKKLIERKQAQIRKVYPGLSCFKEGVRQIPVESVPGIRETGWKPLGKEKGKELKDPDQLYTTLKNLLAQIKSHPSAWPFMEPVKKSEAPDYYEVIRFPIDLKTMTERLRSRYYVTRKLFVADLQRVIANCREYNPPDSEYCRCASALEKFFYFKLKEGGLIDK
#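 Enzyme at 20nM final was mixed with library compounds for 15 min at room temperature. Peptide H3(1-25) at 75uM, acetyl-CoA at 70uM and ThioGlo1 at 50uM were then added. Plates were read immediately and after 20 min (Ex340nm/Em540nm).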
# TDP1 inh = TDP1 (human) enzyme inhibition; Potency, µM (doses to about 130 µM), actives largely listed as inhibitors; Q9NUW8; recombinant TDP1, AlphaScreen DNA substrate cleavage; 0.28% of 350,000 active; note: nearly all actives have a fitted effect of over 40% in size
#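 Recombinant E. coli-expressed Tdp1 (1 nM) preincubated with compound 15 min at RT, then 5'-biotin/3'-phosphotyrosine-FITC DNA substrate (15 nM) added for 5 min. AlphaScreen beads (10 ug/ml) added, 10 min RT; tyrosine-FITC cleavage read as signal loss.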
# PLK1 PBD inh = PLK1 (human) polo-box domain binding inhibition; 2.8% of 360,000 active; Potency, µM, actives largely listed as inhibitors; Plk1 PBD binding of FITC phosphopeptide, fluorescence polarization; note: series mostly up to about 57 µM; nearly all actives have a fitted effect of over 65% in size
# VDR inhibitor = blocks the human vitamin D receptor; AID 504847; VDR-SRC2-3 peptide fluorescence polarization, 2 h; 0.93% of 400,000 active; P11473; Potency, µM, usual class: inhibitors
#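 After 23 nl compound addition and a short centrifugation, plates sat for 2 hours at ambient temperature; polarization of fluorescence then indicated loss of VDR binding to peptide SRC2-3.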
# DT40 TDP1 CPT = growth inhibition of DT40 Tdp1-/-;hTDP1 cells with camptothecin (screen for TDP1 inhibitors); chicken DT40 Tdp1-/-;hTDP1 cells + 20 nM CPT, ATP luminescence, 48 h; 12% of 420,000 active; Potency, µM (doses to about 46.2 µM), hits mostly inhibitors; AID 686979; note: nearly all actives have a fitted effect of over 55% in size
#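 Chicken DT40 Tdp1-/- cells complemented with human TDP1, 400 cells/well, exposed to compounds plus 20 nM camptothecin for at least 48 h at 37 C; viability read as ATP content by CellTiter-Glo luminescence.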
# USP1-UAF1 confirm = blocks human USP1/UAF1 cleavage of Ub-Rhodamine. shares compounds with VDR inhibitor. Ub-Rhodamine cleavage, fluorescence kinetic read. Potency, µM (highest dose often 56.8 µM), most hits filed as inhibitors. 50% of 50 active
# VDR confirm = confirmation of human vitamin D receptor inhibitors | 89% of 840 active | shares compounds with VDR inhibitor | Potency, µM, actives largely listed as inhibitors | VDR-coactivator inhibition assay, qHTS confirmation | AID 602199
# VDR FP = confirmation of human VDR-coactivator binding inhibitors, fluorescein label. shares compounds with VDR inhibitor. VDR-coactivator binding, fluorescein fluorescence polarization. Potency, µM (highest dose often 57.1 µM), hits mostly inhibitors. 48% of 840 active
# VDR bla = confirmation of human vitamin D receptor inhibitors in reporter cells; shares compounds with VDR inhibitor; VDR beta-lactamase reporter cells, FRET ratio; cells co-treated with VDR agonist LG190178; 23% of 840 active; AID 602202; Potency, µM (doses to about 46.1 µM), hits mostly inhibitors
# VDR cytotox = counter-screen for vitamin D receptor inhibitors: cytotoxicity; shares compounds with VDR inhibitor; cytotoxicity counter-screen, cell viability, qHTS; Potency, µM (titrated, usually from 48.3 µM), actives largely listed as cytotoxic; 18% of 840 active; note: nearly all actives have a fitted effect of over 75% in size
# A number is an active result; - = inactive; ? = inconclusive; . = not tested or not shown; ! = repeats disagree. Rows were chosen to be rich in hits. Some 18% of all compounds tested hit in one or more screens of this group. Calls come from the whole dose curve; as a rule, active = well fitted curve in the direction sought with a large enough effect; inconclusive = small, poorly fitted or top-dose-only effect, or another doubt; inactive = no such curve, though single readings can be large; an effect the other way counts as inactive or inconclusive.
SMILES,TDP1 cell noCPT,KAT2A inh,TDP1 inh,PLK1 PBD inh,VDR inhibitor,DT40 TDP1 CPT,VDR confirm,VDR FP,VDR bla,VDR cytotox,others
O=C(CSc1nc2ccc(S(=O)(=O)N3CCOCC3)cc2[nH]1)N1CCOCC1,?,-,-,2.2µM,22µM,?,3.8,?,-,-,
O=S(=O)(Nc1c(S(=O)(=O)c2ccccc2)c2nc3ccccc3nc2n1C1CCCCC1)c1ccccc1,5.2µM,-,-,4.2µM,?,9.2µM,0.35,0.35µM,-,-,
O=C(Nc1ccccn1)c1sc2cc([N+](=O)[O-])ccc2c1Cl,?,?,-,2.7µM,32µM,23µM,3.4,?,-,-,
COc1ccccc1C1=NNC(=Nc2cccc(S(=O)(=O)N(C)C)c2)SC1,?,-,-,-,?,?,?,?,-,?,
O=C(CSc1nc2cc(S(=O)(=O)N3CCOCC3)ccc2o1)Nc1c(F)cccc1F,21µM,-,-,2.7µM,18µM,21µM,11,7.1µM,-,-,
O=C(/C=C/c1ccncc1)c1ccc2c(c1)OCCO2,14.6µM,-,-,-,28.2µM,?,26.7,?,-,-,
O=C(/C=C/c1ccc(Cl)cc1)c1ccc([N+](=O)[O-])o1,0.65µM,-,-,?,11µM,1µM,1.3,1µM,7.3µM,-,
Cn1c(=O)c2sccc2n2c(CCC(=O)Nc3ccc(F)cc3)nnc12,?,-,-,.,-,?,.,.,.,.,
Nc1cccc2c1C(=O)N(C(=O)/C=C/c1ccc(F)cc1)C2=O,23µM,-,-,?,28µM,16µM,9.5,10µM,-,-,
COc1ccc(Br)c2c1-c1nc(NC(=O)c3ccccc3SC)sc1C2,?,-,-,.,?,?,.,.,.,.,
CCSc1nc2cc(S(=O)(=O)N3CCOCC3)ccc2o1,?,?,-,3µM,25µM,?,9.5,?,-,-,
COc1ccc2c(c1)Cc1sc(NC(=O)c3cccc(C)c3)nc1-2,?,-,-,.,20µM,?,7.1,7.1µM,?,?,
COC(=O)c1c(C)oc(C)c1S(=O)(=O)NC(c1ccccc1)c1ccccc1,?,-,-,-,-,-,.,.,.,.,
O=C(NCc1cccnc1)/C(=C\c1ccc(-c2ccc(Br)cc2)o1)S(=O)(=O)c1ccccc1,3.3µM,?,-,?,40µM,2.9µM,34,?,5.8µM,21µM,
CC(=O)[C@]1(O)CCC2C3CC(C)C4=CC(=O)C=CC4(C)[C@@]3(F)C(O)C[C@]21C (stereo partly specified),-,-,-,.,-,-,.,.,.,.,
CC1=C(C(=O)N(C(C)C)C(C)C)CC(CC(=O)NCc2cccs2)C(=O)N1CCC1=CCCCC1 (stereo unspecified),?,.,.,-,.,?,.,.,.,.,
CCS(=O)(=O)c1ncc(Cl)c(C(=O)Nc2ccc(S(=O)(=O)N(C)c3ccccc3)cc2)n1,0.651µM,-,-,?,?,0.731µM,4.47,?,?,7.52µM,
CCOC(=O)C1=C(O)C(=O)N(Cc2cccnc2)C1c1ccc(OC)cc1 (stereo unspecified),?,-,-,-,-,-,.,.,.,.,
O=C(/C=C/c1ccnc2ccccc12)c1cccs1,13µM,-,-,?,?,4.6µM,11,18µM,?,?,
C=CCC(CC=C)(CNC(=O)C(=O)Nc1ccc(C)cc1)c1ccccc1,-,-,-,.,-,-,.,.,.,.,
COc1ccc(OCc2nnc3n2N=C(c2ccc(OC)cc2)CS3)cc1,?,-,-,?,-,?,.,.,.,.,
COc1ccc(-c2c(=O)n(OCc3nc4ccccc4[nH]3)c3ccccc3[n+]2[O-])cc1,?,-,-,-,-,-,.,.,.,.,
Nc1nc(-c2cccc(F)c2)cs1,-,-,-,10.6µM,35.5µM,?,23.8,?,-,-,
CCCc1c(OCCCOc2ccc(OCC(=O)O)cc2)ccc(CC=O)c1O,-,?,-,.,35.5µM,-,.,.,.,.,USP1-UAF1 confirm=59.1µM
O=S1OC(c2ccccc2)c2cc(Cl)ccc21 (stereo unspecified),-,-,-,?,22µM,-,3.2,3.5µM,-,-,
SMILES,TDP1 cell noCPT,KAT2A inh,TDP1 inh,PLK1 PBD inh,VDR inhibitor,DT40 TDP1 CPT,VDR confirm,VDR FP,VDR bla,VDR cytotox,others
Cc1ccc(/C=C/C(=O)c2nc3ccccc3[nH]2)cc1,16.4µM,-,-,-,?,20.6µM,?,?,?,-,
Cc1ccc(-c2nc3ncccn3c2Nc2ccc3c(c2)OCO3)o1,-,-,-,-,-,?,.,.,.,.,
COc1ccc(OC)c(NC(=O)CSC2=Nc3ccccc3C3=NC(CCC(=O)NC4CCCCC4)C(=O)N23)c1 (stereo unspecified),-,-,-,.,-,-,.,.,.,.,
COC1=C(C)C(O)=C(C(=O)/C=C/c2ccccc2)C(=O)C1(C)C,?,-,-,-,20µM,?,17,20µM,?,-,
CCOc1cc(C(Nc2cc(C)ccn2)c2ccc3cccnc3c2O)ccc1OC (stereo unspecified),?,-,-,.,22.4µM,?,7.08,3.55µM,-,?,
Cc1ccc(S(=O)(=O)Nc2ccc(O)c3ccccc23)c(C)c1,5.2µM,-,.,4.2µM,28µM,3.7µM,11,10µM,-,?,
Cc1ccc(CCNC(=O)C2COc3ccccc3C2)cc1 (stereo unspecified),-,-,-,.,-,?,.,.,.,.,
O=C(Nc1ccncc1)Nc1ccccc1Cl,?,-,-,-,-,?,.,.,.,.,
Cc1ccc(C(=O)NCC(=O)OCC(=O)c2cccc3ccccc23)cc1,-,.,-,.,?,?,.,.,.,.,
Cc1c(C(=O)Nc2nc(-c3ccccn3)cs2)oc2ccccc12,3.7µM,-,-,12µM,89µM,5.2µM,21,-,?,?,
O=C(/C=C/c1ccc(O)c(O)c1)c1ccc(S(=O)(=O)N2CCCCCC2)cc1,5.17µM,-,-,-,79.4µM,4.61µM,23.8,25.1µM,-,-,
Cc1ccc2sc(N(CCN(C)C)C(=O)c3ccc(S(=O)(=O)N4CC(C)OC(C)C4)cc3)nc2c1C (stereo unspecified),-,-,-,-,-,?,.,.,.,.,
